Consider 8 molecules from PubChem BioAssay (NCATS).

Several values for one entry are separate records, joined by “and”; a condition that tells them apart may be missing. Equal entries are not always repeated. Results filed as inconclusive are left out. Activity calls are given as the source filed them. Unless noted, calls follow the shape of the dose curve; as a rule, active = well fitted curve in the direction sought with a large enough effect; inconclusive = small, poorly fitted or top-dose-only effect, or another doubt; inactive = no such curve, though single readings can be large; an effect the other way counts as inactive or inconclusive.

Assay [1] can be described thus: qHTS assay for small molecule antagonists of peroxisome proliferator-activated receptor delta signaling (AID 588535; active = well fitted inhibition curve with a large enough effect in the signal ratio, with a control signal flat, not every such curve was filed as active; the % refers to the signal ratio;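 as to max response: cells co-treated with a PPAR-delta agonist as stimulator during compound exposure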). Conditions: HEK293T PPARd-UAS-bla, beta-lactamase FRET ratio, 18 h; 460 nm channel. Summed up: (§1)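 Inhibition of PPAR-delta response element-driven beta-lactamase expression is measured in HEK293T cells exposed to a compound titration series for 18 hrs at 37 C. Half-maximal inhibition comes from Hill equation fitting.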

Assay [2] addresses Peroxisome proliferator-activated receptor delta (Homo sapiens) (UniProt Q03181). Described as above. Particulars: HEK293T PPARd-UAS-bla, beta-lactamase FRET ratio, 18 h; series mostly up to 76.7 µM. The method in brief: as §1
The target of assay [3] is Peroxisome proliferator-activated receptor gamma (Homo sapiens) (UniProt P37231). The experiment in a line: qHTS assay for small molecule antagonists of peroxisome proliferator-activated receptor gamma signaling (AID 588537; active = well fitted inhibition curve with a large enough effect in the signal ratio, with a control signal flat, not every such curve was filed as active; the % refers to the signal ratio;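 also: reporter cells co-stimulated with 50 nM rosiglitazone agonist during compound treatment; % of control where 0% means no effect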). Particulars: HEK293 PPARg-UAS-bla, beta-lactamase ratio, antagonist mode; series mostly up to 76.8 µM. Summed up: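 Compounds are tested as concentration series for inhibition of rosiglitazone-driven (50 nM) reporter expression in GeneBLAzer PPAR-gamma-UAS-bla HEK293 cells. After 16 h at 37 C, CCF4 substrate is added for 2 h at room temperature and blue/green fluorescence is measured.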
Chain of Peroxisome proliferator-activated receptor gamma (Homo sapiens) (P37231 whole entry, looked up): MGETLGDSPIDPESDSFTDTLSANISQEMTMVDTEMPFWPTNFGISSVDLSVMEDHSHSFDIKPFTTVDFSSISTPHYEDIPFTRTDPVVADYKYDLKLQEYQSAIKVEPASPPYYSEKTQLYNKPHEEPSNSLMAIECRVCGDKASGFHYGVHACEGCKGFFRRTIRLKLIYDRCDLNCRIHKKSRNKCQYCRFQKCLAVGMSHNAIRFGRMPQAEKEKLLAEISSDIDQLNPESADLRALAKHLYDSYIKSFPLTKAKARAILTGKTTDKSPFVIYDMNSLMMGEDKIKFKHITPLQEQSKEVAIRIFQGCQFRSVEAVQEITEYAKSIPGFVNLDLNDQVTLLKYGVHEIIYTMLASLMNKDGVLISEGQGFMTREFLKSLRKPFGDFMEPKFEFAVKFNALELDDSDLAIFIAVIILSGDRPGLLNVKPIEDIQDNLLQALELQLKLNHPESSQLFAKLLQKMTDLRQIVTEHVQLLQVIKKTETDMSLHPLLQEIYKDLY

Assay [4] can be described thus: qHTS assay for small molecule agonists of retinoid X receptor alpha signaling (AID 588544; calls by dose curve;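 as to activation: 0% = DMSO basal wells and 100% = reference agonist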). Particulars: HEK293T RXRa-UAS-bla, beta-lactamase reporter, 18 h; 530 nm emission.
The target of assay [5] is Retinoic acid receptor RXR-alpha (Homo sapiens) (UniProt P19793). Described as above. Particulars: HEK293T RXRa-UAS-bla, beta-lactamase reporter, 18 h; series mostly up to 76.7 µM.
Chain of Retinoic acid receptor RXR-alpha (Homo sapiens) (P19793 whole entry, looked up): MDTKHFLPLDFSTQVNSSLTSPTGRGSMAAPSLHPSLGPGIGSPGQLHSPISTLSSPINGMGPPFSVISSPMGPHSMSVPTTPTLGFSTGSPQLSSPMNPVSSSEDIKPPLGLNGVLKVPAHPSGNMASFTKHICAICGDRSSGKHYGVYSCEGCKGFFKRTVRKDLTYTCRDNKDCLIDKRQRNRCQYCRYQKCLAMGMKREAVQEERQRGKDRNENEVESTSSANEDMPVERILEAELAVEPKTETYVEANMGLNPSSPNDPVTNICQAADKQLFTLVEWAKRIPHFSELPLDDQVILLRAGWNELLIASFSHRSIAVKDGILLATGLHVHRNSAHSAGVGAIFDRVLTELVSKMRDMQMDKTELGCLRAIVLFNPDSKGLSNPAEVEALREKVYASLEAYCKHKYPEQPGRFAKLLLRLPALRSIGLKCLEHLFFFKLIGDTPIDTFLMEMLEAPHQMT
Assay [6] deals with Thyroid hormone receptor beta (Homo sapiens) (UniProt P10828). Kind of assay: qHTS assay for small molecule agonists of thyroid hormone receptor beta signaling (AID 588545; calls by dose curve). Conditions: TR-UAS-bla GripTite HEK 293, beta-lactamase ratio, agonist mode, 18 h; series mostly up to 76.7 µM. The method in brief: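 Agonist-mode beta-lactamase reporter assay, HEK 293 cells, 2% charcoal/dextran FBS; cells plated 4 hrs, compound 18 hrs at 37 C, CCF4 2 hrs RT. Normalized to 10 nM T3 (100%) and DMSO (0%); Hill fit gives EC50, efficacy.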
Chain of Thyroid hormone receptor beta (Homo sapiens) (P10828 whole entry, looked up): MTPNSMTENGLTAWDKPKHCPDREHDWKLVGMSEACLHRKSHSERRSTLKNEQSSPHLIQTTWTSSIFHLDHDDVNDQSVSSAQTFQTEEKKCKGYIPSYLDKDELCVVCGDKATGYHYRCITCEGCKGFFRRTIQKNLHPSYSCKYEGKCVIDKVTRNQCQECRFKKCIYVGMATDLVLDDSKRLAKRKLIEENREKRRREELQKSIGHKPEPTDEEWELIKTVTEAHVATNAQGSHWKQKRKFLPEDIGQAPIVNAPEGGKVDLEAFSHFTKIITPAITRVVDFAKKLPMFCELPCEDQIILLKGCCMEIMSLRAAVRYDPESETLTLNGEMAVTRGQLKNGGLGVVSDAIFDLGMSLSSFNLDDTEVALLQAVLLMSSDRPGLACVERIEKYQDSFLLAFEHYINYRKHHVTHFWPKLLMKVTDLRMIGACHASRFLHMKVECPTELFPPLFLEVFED

Assay [7] can be described thus: qHTS assay for small molecule antagonists of retinoid X receptor alpha signaling (AID 588546; active = well fitted inhibition curve with a large enough effect in the signal ratio, with a control signal flat, not every such curve was filed as active; the % refers to the signal ratio;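 also: cells stimulated with 9-cis-retinoic acid as agonist; % is scaled to controls: 0 for no effect and ±100 for the full control effect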). Particulars: HEK293T RXRa-UAS-bla, beta-lactamase ratio, antagonist mode; measured here: W530 green channel, cytotoxicity proxy. Summed up: (§2)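 Beta-lactamase reporter inhibition, read as CCF4 fluorescence ratio (ex 405, em 460/530 nm) after 2 h at RT. HEK293T UAS-bla cells, 2500/well, were stimulated with 9-cis-RA at 500 or 100 nM final alongside test compound for 18 h at 37 C.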

Assay [8] deals with Retinoic acid receptor RXR-alpha (Homo sapiens) (UniProt P19793). The description is as above. Conditions: HEK293T RXRa-UAS-bla, beta-lactamase ratio, antagonist mode. Summed up: as §2
The target in assay [9] is Thyroid hormone receptor beta (Homo sapiens) (UniProt P10828). The experiment in a line: qHTS assay for small molecule antagonists of thyroid hormone receptor beta signaling (AID 588547; active = well fitted inhibition curve with a large enough effect in the signal ratio, with a control signal flat, not every such curve was filed as active; the % refers to the signal ratio;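 also: cells stimulated with 0.4 nM T3 agonist during compound exposure; % is scaled to controls: 0 for no effect and ±100 for the full control effect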). Conditions: TR-UAS-bla HEK293, beta-lactamase ratio, antagonist mode, 18 h. The method in brief: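 TR-UAS-bla GripTite HEK293 cells in 2% charcoal/dextran FBS medium were preincubated 4 h at 37 C, given compound (0.59 nM to 92 uM) plus 0.4 nM T3 (final) for 18 h, then CCF4 for 2 h at RT; Hill fit gave IC50.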

Assay [10] concerns the target Luciferin 4-monooxygenase (Photinus pyralis) (UniProt P08659). The experiment in a line: Biochemical firefly luciferase enzyme assay for NPC (AID 624030).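 Also: purified P. pyralis luciferase at 10 nM with luciferin and ATP substrate; 0% = DMSO and -100% = full luciferase inhibition by PTC124 control; nearly all actives have a fitted effect of over 70% in size.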 Conditions: purified P. pyralis luciferase, luminescence, 5 min; series mostly up to 58.6 µM. The method in brief:
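Counter-screen for direct inhibition of the luciferase enzyme by approved-drug library compounds, run at 10 nM enzyme in 50 mM Tris acetate (final). Luminescence was read within 5 min of enzyme-buffer addition and normalized to PTC124 versus DMSO (0%).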

Assay [11] can be described thus: S16 Schwann cell viability assay (CellTiter-Glo assay) (AID 624031).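 Also: native untransfected S16 rat Schwann cells; cellular ATP luminescence as a viability measure; plate controls were DMSO-treated cells for no effect and cell-free wells for full effect; nearly all actives have a fitted effect of over 70% in size.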 Conditions: S16 rat Schwann cells viability, 24 h; series mostly up to 57.5 µM. The method in brief:
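Following overnight culture in 10% FBS DMEM, parental S16 rat Schwann cells are dosed for 24 h at 37 °C. Viability is read as CellTiter-Glo luminescence and expressed as % activity relative to DMSO (0%) and no-cell wells.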

Assay [12] can be described thus: S16 Schwann cell PMP22 intronic element firefly luciferase assay (AID 624032).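 Also: plate controls were DMSO for no effect and PTC124 positive control mean for full effect; nearly all actives have a fitted effect of over 30% in size.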 Particulars: S16 rat Schwann cells, PMP22 element FLuc, 24 h; series mostly up to 57.5 µM. Summed up: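 Rat S16 Schwann cells stably carrying a PMP22 intronic element-driven Fluc reporter were seeded overnight, then exposed to compounds for 24 h at 37 °C. Luminescence was normalized to PTC124 (positive control) and DMSO (0% activity).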

Assay [13] can be described thus: S16 Schwann cell PMP22 intronic element beta-lactamase assay (AID 624044; calls by dose curve;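 also: 0% = DMSO and -100% = potassium clavulanate positive control; nearly all actives have a fitted effect of over 15% in size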). Conditions: S16 rat Schwann cells, PMP22 element beta-lactamase FRET, 24 h; series mostly up to 38.3 µM. Summed up: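 Beta-lactamase reporter under a PMP22 intronic regulatory element in stable S16 rat Schwann cells; 24 h compound exposure. 460 nm blue signal normalized between DMSO (0%) and potassium clavulanate, with 535 nm FRET tracking viability; curves classed by r2 and response.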

Assay [14] concerns the target Glucocorticoid receptor (Homo sapiens) (UniProt P04150). Kind of assay: qHTS assay for small molecule agonists of glucocorticoid receptor signaling (AID 588532; active = well fitted curve in the direction sought with a large enough effect in the signal ratio, with a control signal flat; the % refers to the signal ratio;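 also: 100% = dexamethasone at 0.1 µM and 0% = DMSO only wells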). Particulars: HeLa MMTV-bla, beta-lactamase ratio, agonist, 18 h; activation: stronger effect = higher value, percent of dexamethasone control, DMSO zero. Summed up:
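MMTV-bla HeLa, beta-lactamase reporter; medium with 1% charcoal/dextran-stripped FBS; cpds up to 92 uM, 18 h, 37 C; CCF4 readout 460/530 nm; Hill fit → EC50, efficacy vs 0.1 uM dexamethasone = 100%.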

For assay [15] the target is unchanged. Kind of assay: qHTS assay for small molecule antagonists of glucocorticoid receptor signaling (AID 588533; active = well fitted inhibition curve with a large enough effect in the signal ratio, with a control signal flat, not every such curve was filed as active; the % refers to the signal ratio;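 also: cells stimulated with 2 nM dexamethasone as agonist; % is scaled to controls: 0 for no effect and ±100 for the full control effect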). Conditions: HeLa MMTV-bla, GRE beta-lactamase ratio, antagonist mode, 18 h; series mostly up to 76.8 µM. The method in brief:
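Antagonist-mode qHTS: compound titrations added to GRE-bla HeLa cells, then dexamethasone 2 nM final; 18 h, 37 C. CCF4 FRET fluorescence normalized to dexamethasone and DMSO; IC50 from Hill fit.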

The target in assay [16] is Vitamin D3 receptor (Homo sapiens) (UniProt P11473). The experiment in a line: qHTS assay for small molecule antagonists of vitamin D receptor signaling (AID 588541; calls by dose curve;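 also: receptor activated by calcitriol during compound treatment; % is scaled to controls: 0 for no effect and ±100 for the full control effect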). Particulars: HEK293T VDR-UAS-bla, beta-lactamase ratio, antagonist mode; series mostly up to 76.7 µM. Summed up:
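VDR-UAS-bla HEK293T cells (2000/well, 2% charcoal-stripped FBS) were treated with titrated compounds plus 1-alpha,25-dihydroxyvitamin D3 (50 nM or 3 nM final) for 16 h at 37 C. CCF4 beta-lactamase fluorescence was read; Hill fits gave IC50.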

For assay [17] the target is unchanged. The experiment in a line: qHTS assay for small molecule agonists of vitamin D receptor signaling (AID 588543; calls by dose curve;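 also: 0% = DMSO basal and 100% = reference agonist control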). Particulars: HEK293T VDR-UAS-bla, beta-lactamase ratio, 16 h; series mostly up to 76.8 µM. Summed up:
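Agonist-mode beta-lactamase reporter: HEK293T VDR-UAS-bla cells in charcoal-stripped 2% FBS, compound series 16 h 37 C, CCF4 2 h RT. EC50 from Hill fit, scaled against DMSO and 50 nM calcitriol control.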

Assay [18] concerns the target Glutaminase kidney isoform, mitochondrial (Homo sapiens) (UniProt O94925). Kind of assay: qHTS for Inhibitors of Glutaminase (GLS): LOPAC Validation (AID 624146). Also: nearly all actives have a fitted effect of over 60% in size. Also: potency is read from the fitted curve at half-maximal effect. Conditions: glutaminase enzyme activity inhibition; series mostly up to 46.1 µM. Summed up: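 hKGA in 45 mM KH2PO4 pH 8.2, 0.02% Tween-20 with pin-transferred compounds; 1 mM L-glutamine (stock) plus glutamate oxidase/HRP/Amplex Red coupling added. Fluorescence read initially and after 30 min at RT.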

Assay [19] in a line: qHTS of Trypanosoma Brucei Inhibitors: LOPAC Validation (AID 624147). Also: 0% is about no effect. Conditions: purified enzyme assay, luminescence, 45 min; series mostly up to 57.5 µM. Summed up:
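Glycolytic pyruvate kinase of T. brucei was incubated with substrate, test compound and 130 uM ADP for 45 minutes at room temperature. Luminescent Kinase-Glo Plus signal was measured after 10 minutes.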

For assay [20], the target named is Voltage-gated inwardly rectifying potassium channel KCNH2 (Homo sapiens) (UniProt Q12809). Kind of assay: qHTS Assay for Small Molecule Inhibitors of the Human hERG Channel Activity (AID 588834).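 Also: lower thallium flux fluorescence means stronger hERG block; nearly all actives have a fitted effect of over 50% in size.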 Also: potency is read from the fitted curve at half-maximal effect. Conditions: U2OS BacMam hERG, FluxOR thallium flux fluorescence; series mostly up to 46.1 µM. The method in brief: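 hERG block measured as reduced thallium-dye (FluxOR) fluorescence after stimulation buffer addition, read over 2 min. Cells were hERG-BacMam-transduced U2OS exposed to compound ~10 min […]; concentration-response fitted with Hill equation for AC50.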
Chain of Voltage-gated inwardly rectifying potassium channel KCNH2 (Homo sapiens) (Q12809 whole entry, looked up): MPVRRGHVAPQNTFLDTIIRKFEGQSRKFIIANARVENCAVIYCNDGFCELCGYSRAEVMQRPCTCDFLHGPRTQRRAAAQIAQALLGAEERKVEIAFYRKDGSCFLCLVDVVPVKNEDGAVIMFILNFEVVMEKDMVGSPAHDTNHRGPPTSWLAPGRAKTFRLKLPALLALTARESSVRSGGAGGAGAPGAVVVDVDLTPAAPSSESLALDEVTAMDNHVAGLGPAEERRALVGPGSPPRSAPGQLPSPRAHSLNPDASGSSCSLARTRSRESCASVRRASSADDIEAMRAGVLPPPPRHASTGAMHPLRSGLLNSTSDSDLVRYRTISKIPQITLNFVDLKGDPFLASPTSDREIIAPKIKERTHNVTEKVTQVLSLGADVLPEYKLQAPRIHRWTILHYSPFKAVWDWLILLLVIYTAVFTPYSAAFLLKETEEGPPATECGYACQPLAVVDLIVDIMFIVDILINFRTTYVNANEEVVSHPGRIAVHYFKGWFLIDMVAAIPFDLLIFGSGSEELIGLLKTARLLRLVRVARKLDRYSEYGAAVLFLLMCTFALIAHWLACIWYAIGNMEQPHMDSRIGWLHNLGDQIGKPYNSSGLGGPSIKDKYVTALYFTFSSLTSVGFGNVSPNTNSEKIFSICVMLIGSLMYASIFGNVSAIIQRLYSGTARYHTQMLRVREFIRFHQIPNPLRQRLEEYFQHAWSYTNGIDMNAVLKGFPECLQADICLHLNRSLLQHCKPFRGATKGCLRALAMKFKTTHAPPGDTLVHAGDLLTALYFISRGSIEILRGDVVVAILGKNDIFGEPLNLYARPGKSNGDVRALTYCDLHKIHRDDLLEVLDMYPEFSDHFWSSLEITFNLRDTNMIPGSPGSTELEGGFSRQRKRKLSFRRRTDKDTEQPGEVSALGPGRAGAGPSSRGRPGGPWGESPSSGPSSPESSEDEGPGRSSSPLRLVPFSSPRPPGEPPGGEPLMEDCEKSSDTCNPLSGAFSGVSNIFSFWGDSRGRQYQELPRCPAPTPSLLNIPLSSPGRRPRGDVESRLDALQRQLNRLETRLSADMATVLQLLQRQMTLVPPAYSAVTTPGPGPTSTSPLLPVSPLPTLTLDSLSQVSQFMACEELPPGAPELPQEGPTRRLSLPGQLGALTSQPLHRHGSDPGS

Chain of Glutaminase kidney isoform, mitochondrial (Homo sapiens) (O94925 whole entry, looked up, canonical isoform): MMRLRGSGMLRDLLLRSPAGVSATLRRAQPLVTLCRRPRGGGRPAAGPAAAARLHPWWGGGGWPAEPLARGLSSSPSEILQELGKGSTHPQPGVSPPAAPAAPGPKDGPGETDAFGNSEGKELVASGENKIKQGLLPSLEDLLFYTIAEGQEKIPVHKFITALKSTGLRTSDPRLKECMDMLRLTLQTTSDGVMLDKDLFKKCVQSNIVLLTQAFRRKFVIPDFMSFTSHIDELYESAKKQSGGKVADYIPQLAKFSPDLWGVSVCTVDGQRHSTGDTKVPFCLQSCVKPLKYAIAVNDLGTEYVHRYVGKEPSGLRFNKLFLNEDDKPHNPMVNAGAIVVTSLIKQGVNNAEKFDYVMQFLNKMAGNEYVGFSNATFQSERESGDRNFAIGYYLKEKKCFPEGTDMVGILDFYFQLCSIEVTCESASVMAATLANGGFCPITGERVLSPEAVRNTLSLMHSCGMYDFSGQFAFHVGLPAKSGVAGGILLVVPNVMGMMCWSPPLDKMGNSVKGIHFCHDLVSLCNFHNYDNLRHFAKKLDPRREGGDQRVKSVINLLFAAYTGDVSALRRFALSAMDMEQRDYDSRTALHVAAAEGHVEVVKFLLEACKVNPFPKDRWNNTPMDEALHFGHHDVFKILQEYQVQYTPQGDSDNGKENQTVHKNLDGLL
Chain of Glucocorticoid receptor (Homo sapiens) (P04150 whole entry, looked up): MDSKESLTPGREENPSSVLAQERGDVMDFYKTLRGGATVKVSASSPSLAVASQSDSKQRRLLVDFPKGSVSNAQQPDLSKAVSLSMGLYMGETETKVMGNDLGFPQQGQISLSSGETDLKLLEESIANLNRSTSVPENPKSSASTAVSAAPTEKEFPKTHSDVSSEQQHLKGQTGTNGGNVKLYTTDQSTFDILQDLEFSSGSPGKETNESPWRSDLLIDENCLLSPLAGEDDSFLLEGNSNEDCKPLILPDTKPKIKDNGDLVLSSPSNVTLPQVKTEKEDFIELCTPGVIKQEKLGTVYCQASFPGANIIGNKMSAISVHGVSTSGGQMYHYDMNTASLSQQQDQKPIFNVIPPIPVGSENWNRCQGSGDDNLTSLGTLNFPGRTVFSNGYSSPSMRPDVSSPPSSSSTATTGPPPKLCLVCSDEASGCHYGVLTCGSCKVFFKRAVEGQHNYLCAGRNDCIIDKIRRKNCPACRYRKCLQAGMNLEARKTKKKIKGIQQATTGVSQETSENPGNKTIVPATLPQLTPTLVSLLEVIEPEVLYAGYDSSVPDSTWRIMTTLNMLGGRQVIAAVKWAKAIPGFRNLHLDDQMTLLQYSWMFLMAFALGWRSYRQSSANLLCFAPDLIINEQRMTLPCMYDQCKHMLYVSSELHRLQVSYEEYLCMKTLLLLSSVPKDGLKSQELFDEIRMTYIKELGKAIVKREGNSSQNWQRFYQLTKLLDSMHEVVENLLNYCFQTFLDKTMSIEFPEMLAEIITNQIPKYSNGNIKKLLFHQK
Chain of Luciferin 4-monooxygenase (Photinus pyralis) (P08659 whole entry, looked up): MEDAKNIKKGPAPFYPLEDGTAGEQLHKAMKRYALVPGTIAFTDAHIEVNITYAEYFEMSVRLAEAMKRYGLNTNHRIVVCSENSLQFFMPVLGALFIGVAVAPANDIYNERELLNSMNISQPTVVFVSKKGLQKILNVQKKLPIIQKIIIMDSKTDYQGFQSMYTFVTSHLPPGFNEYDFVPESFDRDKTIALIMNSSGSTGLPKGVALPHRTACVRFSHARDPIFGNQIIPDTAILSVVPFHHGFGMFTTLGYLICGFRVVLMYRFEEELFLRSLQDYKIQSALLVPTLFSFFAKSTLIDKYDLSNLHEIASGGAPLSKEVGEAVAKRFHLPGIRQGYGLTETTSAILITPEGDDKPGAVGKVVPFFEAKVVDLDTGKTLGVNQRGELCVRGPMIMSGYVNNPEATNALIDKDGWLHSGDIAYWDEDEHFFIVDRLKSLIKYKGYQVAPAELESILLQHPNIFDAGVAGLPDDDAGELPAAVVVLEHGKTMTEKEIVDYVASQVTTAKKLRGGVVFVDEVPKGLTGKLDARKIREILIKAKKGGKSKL
Chain of Peroxisome proliferator-activated receptor delta (Homo sapiens) (Q03181 whole entry, looked up): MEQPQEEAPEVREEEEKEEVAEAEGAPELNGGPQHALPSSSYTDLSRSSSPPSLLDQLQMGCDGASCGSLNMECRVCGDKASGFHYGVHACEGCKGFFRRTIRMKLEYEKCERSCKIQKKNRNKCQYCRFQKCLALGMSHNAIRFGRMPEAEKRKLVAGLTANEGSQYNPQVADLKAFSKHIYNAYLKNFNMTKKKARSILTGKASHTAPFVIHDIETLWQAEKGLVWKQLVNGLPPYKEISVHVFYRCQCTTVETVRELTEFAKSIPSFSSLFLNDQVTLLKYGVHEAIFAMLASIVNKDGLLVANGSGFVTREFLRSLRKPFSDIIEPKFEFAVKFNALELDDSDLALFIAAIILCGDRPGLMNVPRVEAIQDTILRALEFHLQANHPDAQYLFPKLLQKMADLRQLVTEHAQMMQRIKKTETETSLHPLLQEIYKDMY

`CCCCOCCOCCOCc1cc2c(cc1CCC)OCO2`: the max response was 7.63% in assay [1]; 14.8% and -2.85% in [4]; -2.81% and -3.67% in assay [7]; -27.1% (inactive) and 3.9% (inactive) in assay [8]. Also, the result in assay [2], in assay [3] and in assay [5] was inactive. Further, the Potency entry in assay [6], in assay [10], in [11], in assay [12] and in [13] was “inactive” each time. Also, the activity change % (negative = inhibition) in [9] is 4.23% (inactive) and -22.6% (inactive).
In the case of `Cc1ccc(S(=O)(=O)NC(=O)NN2CCCCCC2)cc1`, the activation in [14] is -1.16% (inactive). Also, the Potency entry in [15], in [6], in [10], in [11] and in [13] was “inactive” throughout. For the same molecule, the max response was 47.3% in assay [1], -3.25% in assay [4], -4.69% in [7] and -7.05% (inactive) in assay [8]. The result in [2], in assay [3], in assay [16], in assay [17], in [5] and in assay [19] was inactive. Besides, the activity change % (negative = inhibition) in assay [9] was 5.89% (inactive). Besides, the Potency in assay [18] is 10 µM (active).
`COc1ccc(CN(CCN(C)C)c2ccccn2)cc1`: in [14], the activation is -0.651% (inactive). Further, the max response was 15.1% in [1], 16.3% in assay [4], 1.42% in assay [7] and 2.77% (inactive) in assay [8]. In addition, the outcome in assay [2], in assay [5] and in assay [19] was inactive. Moreover, the Potency entry in assay [6], in [10], in [11] and in [18] was “inactive” throughout. Moreover, in assay [9], the activity change % (negative = inhibition) is -10.9% (inactive). Moreover, in assay [20], the Potency was 12.6 µM (active) and 14.1 µM (active) and 8.91 µM (active).
For `Cc1ccc(=O)n(-c2ccccc2)c1`, the Potency result in assay [20], in [10], in assay [11], in assay [12] and in [18] was “inactive” each time. In addition, the molecule was classed as inactive in [19].
Consider `CO[C@@]1(NC(=O)CSCC#N)C(=O)N2C(C(=O)O)=C(CSc3nnnn3C)CS[C@@H]21`, for which the Potency result in assay [20] was “inactive”.
In the case of `COC(=O)[C@H]1[C@H]2C[C@@H]3c4[nH]c5cc(OC)ccc5c4CCN3C[C@H]2C[C@@H](OC(=O)c2cc(OC)c(OC)c(OC)c2)[C@@H]1OC`, in [14], the activation is 4.47% (inactive). In addition, the Potency result in assay [15], in assay [6], in assay [10], in assay [11] and in assay [13] was “inactive” throughout. Besides, in [18], the Potency is 10 µM (active). For the same molecule, in assay [19], the molecule was called inactive.
As to `COc1cc(Cc2cnc(N)nc2N)cc(OC)c1OC`, in [14], the activation was -1.11% (inactive). In addition, the Potency result in assay [15], in [6], in assay [20], in assay [10], in [11] and in assay [13] was “inactive” throughout. For the same molecule, the Potency result in assay [18] was “inactive”. Besides, the max response in assay [1] was 38%; in assay [4] it was 1.73%; in assay [7], -17.2%; in [8] it was 0.608% (inactive). In addition, the outcome in [2], in assay [3], in assay [16], in assay [17], in assay [5] and in [19] was inactive. The activity change % (negative = inhibition) in assay [9] was -6.78% (inactive).
Take `CCn1nc(C(=O)O)c(=O)c2cc3c(cc21)OCO3`: the Potency result in assay [20], in assay [10], in assay [11], in [12], in assay [13] and in assay [18] was “inactive” in each case. In [19], the result was inactive.
